The subject of test [1] is Zika virus NS2B-NS3 protease (linked construct). Nature of the test: Primary screen NINDS Rhodamine qHTS for Zika virus inhibitors (AID 1347160). Also: nearly all actives have a fitted effect of over 55% in size. Also: potency is read from the fitted curve at half-maximal effect. The method in brief:
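Purified NS2B-NS3 protease with the NS2B hydrophilic domain joined by a flexible linker (25 nM) in 10 mM Tris-HCl pH 8.0, 0.01% Tween 20, preincubated 15 min at RT with compound; Rhodamine110 peptide substrate 1.5 µM; fluorescence change over 15 min; 4-parameter Hill fit.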
(In general: In qHTS, concentration-response curves come from the screen itself.)

The nature of test [2]: UWB1.289 Cancer Cell Toxicity qHTS against the NCATS CANVASS Library (AID 1347347). Also: nearly all actives have a fitted effect of over 60% in size. Also: potency is read from the fitted curve at half-maximal effect. As to activity change, negative = cytotoxicity: series mostly up to about 38 µM; % is scaled to controls: 0 for no effect and ±100 for the full control effect. The method in brief: (§1)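 1000 cells/well; 4 h settle; 11-pnt titration; 72 h, 37 degrees C, 5% CO2; CellTiter-Glo, 15min RT; luminescence read.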
Test [3] in a line: Panc-1005 Cancer Cell Toxicity qHTS against the NCATS CANVASS Library (AID 1347349). Also: nearly all actives have a fitted effect of over 60% in size. Also: potency is read from the fitted curve at half-maximal effect. As to activity change, negative = cytotoxicity: series mostly up to about 38 µM; % is scaled to controls: 0 for no effect and ±100 for the full control effect. The method in brief: as §1
A short description of test [4]: UWB1.289-WTBRCA1 Cancer Cell Toxicity qHTS against the NCATS CANVASS Library (AID 1347354). As to activity change, negative = cytotoxicity: % is scaled to controls: 0 for no effect and ±100 for the full control effect. The method in brief:
(§2)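 qHTS cytotoxicity: compounds tested in 11 concentrations on 1000 seeded cells per well over 72 h; bortezomib served as control; signal from CellTiter-Glo luminescence.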

A short description of test [5]: HPAF-II Cancer Cell Toxicity qHTS against the NCATS CANVASS Library (AID 1347346). Also: nearly all actives have a fitted effect of over 55% in size. Also: potency is read from the fitted curve at half-maximal effect. The method in brief: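 Cytotoxicity in HPAF-II pancreatic cancer cells: 72 h treatment across 11 concentrations, ATP-based CellTiter-Glo luminescence endpoint.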
Test [6] in a line: COV-362 Cancer Cell Toxicity qHTS against the NCATS CANVASS Library (AID 1347352). Also: potency is read from the fitted curve at half-maximal effect. The method in brief:
as §2

Test [7] is described as follows: qHTS for Hypoxia signaling pathway (HIF-1) agonists against the NCATS CANVASS Library (AID 1347375). Also: 0% is about no effect. The method in brief: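 Inducers of HIF-1 signaling were detected in ME-180 cells bearing an HRE-driven beta-lactamase reporter after 17 h compound exposure. Activity came from CCF4-AM FRET emission ratio (460/530 nm) in qHTS format.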
Test [8] can be described thus: qHTS assay for small molecule disruptors of mitochondrial membrane potential screened against the NCATS CANVASS Library (AID 1347389). Also: nearly all actives have a fitted effect of over 60% in size. Also: potency is read from the fitted curve at half-maximal effect. The method in brief: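 Compounds tested in 11-point qHTS series on HepG2 cells for 1 hr; membrane-potential dye added for 30 min at 37C. Lower red-to-green ratio indicates loss of potential.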
A short description of test [9]: qHTS for Antimalaria activity screened against the NCATS CANVASS Library (AID 1347380). Also: nearly all actives have a fitted effect of over 40% in size. Also: potency is read from the fitted curve at half-maximal effect. The method in brief:
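Growth inhibition of asexual erythrocytic P. falciparum Dd2 was quantified by SYBR Green DNA staining. Cultures grew 72 h with compound (11-point series) in hypoxic gas at 37C; lysis and staining lasted 18 h.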

Test [10] is described as follows: NCATS anti-infectives library activity on HEK293 viability as a counter-qHTS vs the C. elegans viability qHTS (AID 1745854).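 Also: HEK293 cells exposed to compounds for 24 hr before the viability read; % is scaled to controls: 0 for no effect and ±100 for the full control effect.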 The method in brief: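 Cytotoxicity in human HEK293 cells is measured by ATP-dependent CellTiter-Glo luminescence following a 24 hr incubation with titrated library compounds at 37C. Top final concentration is 41.7 uM.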
Test [11] has as its target Cytochrome P450 3A4 (Homo sapiens) (UniProt P08684). The test can be described thus: qHTS Assay for Activators of Cytochrome P450 3A4 (AID 885). Also: nearly all actives have a fitted effect of over 65% in size. The method in brief:
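Human CYP3A4 (20 nM) with Luciferin-PPXE at 25 uM (its KM) in 200 mM KPO4; 10 min compound preincubation, then NADPH regeneration and 60 min reaction at RT. Luciferin read by luminescence; normalized to 57 uM ketoconazole full inhibition.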

Test [12] in a line: Confirmation and Secondary Assay for Modulators of Hemoglobin Beta Chain Splicing at IVS2 654 locus (AID 910).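 Also: HeLa cells stably carrying EGFP split by mutant beta-globin IVS2-654 intron; % of control where 0% means no effect.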 The method in brief: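 HeLa cells stably expressing EGFP interrupted by β-globin IVS2-654 intron, seeded overnight in Opti-MEM/2% FCS, then treated 2 days at 37 °C. Restored splicing read as total peak GFP intensity per well by laser scanning cytometry (488 nm excitation, 500–520 nm emission); 500 nM antisense PNA as control.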

A short description of test [13]: Confirmation and Secondary Assay for Modulators of Hemoglobin Beta Chain Splicing at IVS2 705 locus (AID 930).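 Also: HeLa cells stably expressing the EGFP-705 splicing reporter; GFP fluorescence per well restored by corrected splicing of the IVS2-705 intron in EGFP; series mostly up to about 46 µM; % of control where 0% means no effect.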 The method in brief:
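Read-out: total peak GFP fluorescence per well (488 nm excitation, 500-520 nm emission) by laser-scanning cytometry. Cells: HeLa EGFP-705 splicing reporter, 2 days compound exposure in Optimem/2% FCS.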

A short description of test [14]: Confirmatory screen NINDS Rhodamine qHTS for Zika virus inhibitors (AID 1347161). Also: potency is read from the fitted curve at half-maximal effect; nearly all actives have a fitted effect of over 60% in size. The method in brief:
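Each compound, titrated, sat 15 min with 25 nM linked protease before 1.5 microM Rhodamine110 substrate went in. Fluorescence gain over the next 15 min, in pH 8.0 Tris with Tween 20, gave Hill-fitted curves.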

Test [15] deals with Zika virus NS2B-NS3 protease (linked). The test can be described thus: 384 well plate NINDS AMC confirmatory qHTS for Zika virus inhibitors (AID 1347163). Also: potency is read from the fitted curve at half-maximal effect; nearly all actives have a fitted effect of over 50% in size. The method in brief: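 Linked protease 5/30/60 nM final; cpds up to 1 mM final, ~15 min preinc. Substrate Ac-VKTGKR-AMC 30 microM final. RT, dark, 25 min; FI ex 355/em 460; normalized to no-enzyme/no-inhibitor ctrls.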
Test [16] has as its system Zika virus NS2B-NS3 protease (linked construct). Nature of the test: 384 well plate NINDS Rhodamine confirmatory qHTS for Zika virus inhibitors (AID 1347164).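 Also: fluorescence from protease cleavage of Ac-LKRR-rhodamine 110 substrate; potency is read from the fitted curve at half-maximal effect; nearly all actives have a fitted effect of over 65% in size.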 The method in brief:
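Fluorescence at 485/538 nm was measured 25 minutes after adding 10 microM Ac-LKRR-Rd substrate, in the dark at room temperature. The protease (5, 30 or 60 nM final) had been preincubated ~15 minutes with compound; aprotinin as control.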

Unmarked numbers belong to inactive results. Records with an inconclusive call do not appear. Active and inactive are the calls of the source. Calls follow the shape of the dose curve; as a rule, active = well fitted curve in the direction sought with a large enough effect; inconclusive = small, poorly fitted or top-dose-only effect, or another doubt; inactive = no such curve, though single readings can be large; an effect the other way counts as inactive or inconclusive.

Chain of Cytochrome P450 3A4 (Homo sapiens) (P08684 whole entry, looked up): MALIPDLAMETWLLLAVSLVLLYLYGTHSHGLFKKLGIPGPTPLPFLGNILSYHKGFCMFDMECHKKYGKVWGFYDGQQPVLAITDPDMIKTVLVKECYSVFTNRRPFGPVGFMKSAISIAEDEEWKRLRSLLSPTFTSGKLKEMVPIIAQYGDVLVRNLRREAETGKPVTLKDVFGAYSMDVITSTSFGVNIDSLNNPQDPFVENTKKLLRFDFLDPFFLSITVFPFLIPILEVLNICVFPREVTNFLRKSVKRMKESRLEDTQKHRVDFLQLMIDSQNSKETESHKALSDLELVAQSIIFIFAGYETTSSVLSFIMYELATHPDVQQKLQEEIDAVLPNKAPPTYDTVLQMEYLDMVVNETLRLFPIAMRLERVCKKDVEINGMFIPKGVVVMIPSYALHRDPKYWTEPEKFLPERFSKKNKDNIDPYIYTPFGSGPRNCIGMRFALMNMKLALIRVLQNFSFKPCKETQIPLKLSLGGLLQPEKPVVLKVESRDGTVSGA

As to `C=CC(CCCCC)C1C(=O)NC(=O)C1C(=O)C1C2C(C)CC(C(=O)O)CC2CC1(O)C(=O)/C=C/C` (stereo unspecified), the Potency in [1] was 6.21 µM (active). The Potency entry in test [2], in test [3] and in test [4] was “inactive” each time.
For the compound `COc1c(O)cc2c(c1O)C(=O)c1c(coc1C)C2=O`, the Potency in [1] was 9.84 µM (active). Also, the Potency entry in test [5], in test [2], in test [3] and in [6] was “inactive” in each case. In addition, the call in test [7] was inactive.
For the compound `COc1cc(C2OCC3C(c4ccc(O)c(OC)c4)OCC23)ccc1O` (stereo unspecified), in [1], the Potency result is “inactive”. The activity change, negative = cytotoxicity in test [2] is -13.2% [at 7.64 µM]; in [6], -3.45% [at 7.64 µM]. Besides, the outcome in [4] is “inactive [at 7.64 µM]”. In test [7], the activation was -1.39% [at 7.64 µM]. For the same compound, in [8], the activity change, negative = depolarization is 2.39% [at 9.19 µM].
Regarding `C[C@]12CC[C@]3(C1)[C@H](CC2=O)C[C@@H](OC(=O)c1ccccc1)[C@H]1[C@](C)(C(=O)O)CCC[C@@]13C`, the Potency in test [1] is 19.6 µM (active); in [9], 0.0133 µM (active). The Potency result in test [4] and in test [8] was “inactive” each time. For the same compound, the result in [7] was inactive.
As to `C/C(=C\[C@H](C)C(=O)/C=C/CC1CC(=O)NC(=O)C1)[C@@H]1OC(=O)/C=C/CC/C=C/C[C@@H](O)[C@@H]1C`, the Potency in [1] was 31.1 µM (active); in test [5], 2.98 µM (active); in [2] it was 2.98 µM (active); in [6], 2.36 µM (active). Moreover, in [7], the call was inactive.
As for `C=C[C@](Cl)(CBr)CCC=C(C)C`, the Potency entry in [1], in test [5], in test [2], in test [9] and in test [8] was “inactive” in each case. For the same compound, in test [7], the outcome was inactive.
For `CCC(=O)CCCCC[C@@H]1NC(=O)[C@H]2CCCCN2C(=O)[C@H](C(C)C)NC(=O)[C@H](Cc2cn(OC)c3ccccc23)NC1=O`, the Potency is 13.9 µM (active) in [1], 2.98 µM (active) in test [5], 7.47 µM (active) in test [2] and 0.747 µM (active) in test [9]. Besides, in test [7], the result was inactive. In test [8], the Potency entry is “inactive”.
As for `COc1cc(O)c(C(=O)[C@@H]2[C@H](CC=C(C)C)C(C)=CC[C@H]2c2ccccc2)c(O)c1`, the Potency was 15.6 µM (active) in [1]; 13.3 µM (active) in test [5]; 13.3 µM (active) in test [2]; 9.43 µM (active) in test [3]; 6.66 µM (active) in test [9]; 4.67 µM (active) in test [8].
On to `COc1ccc2[nH]c3c(c2c1)CCN1C[C@H]2C[C@@H](OC(=O)c4cc(OC)c(OC)c(OC)c4)[C@H](OC)[C@@H](OC)[C@H]2C[C@H]31`, for which the Potency entry in test [1] is “inactive”. Also, the values for the Potency in [5], in test [3] and in [9] were 13.3 µM (active), 13.3 µM (active) and 7.47 µM (active), respectively. Further, in test [7], the call was inactive.
Regarding `C/C1=C/[C@@H](C)[C@H](O)[C@@H](O)/C=C/CC/C=C/C(=O)O[C@@H]1[C@H](C)C(=O)CCCC1CC(=O)NC(=O)C1`, the Potency entry in test [1], in test [2], in [3], in [6], in test [9] and in [8] was “inactive” each time.
As to `C=CC(CCCCC)C1C(=O)NC(=O)C1C(=O)C1C(/C=C/C)C=CC2CC(C(=O)O)CC(C)C21` (stereo unspecified), the Potency in test [1] is 3.92 µM (active); in test [5], 9.43 µM (active). In addition, the Potency result in test [6] was “inactive”.
As to `C[C@]12CCC[C@](C)(C(=O)O)[C@@H]1CC[C@@]1(C)c3cocc3CC[C@H]21`, the Potency in test [1] is 15.6 µM (active). Besides, the Potency entry in [2], in [6] and in [8] was “inactive” in each case.
As for `C/C(=C\CC[C@@H](C)[C@H]1CC[C@]2(C)C3=CCC4C(C)(C)[C@@H](O)C[C@@H](O)[C@]4(C)C3[C@H](O)C[C@@]12C)CO` (stereo partly specified), in test [1], the Potency was 19.6 µM (active).
On to `CO[C@H]1[C@@H](OC(=O)/C(C)=C\[C@@H]2O[C@@H]2[C@H]2O[C@H]2C)[C@H](O)[C@H](OCC23C[C@@H]4[C@H](C)CC[C@H]4C4(C=O)CC2C=C(C(C)C)C34C(=O)O)O[C@@H]1C` (stereo partly specified), for which the Potency in test [1] is 22 µM (active). The Potency entry in test [2], in test [3], in test [6] and in [8] was “inactive” each time. Moreover, in [7], the compound was called inactive.
Regarding `CN1CC[C@]2(c3cccc4c3N[C@H]3N(C)CC[C@@]43[C@]34CCN(C)[C@H]3Nc3ccccc34)c3ccccc3N[C@H]12`, the Potency result in [1] is “inactive”. Moreover, the Potency is 18.8 µM (active) in test [2], 21.1 µM (active) in [3], 14.9 µM (active) in test [6] and 0.0375 µM (active) in [9]. Further, the result in test [7] was inactive.
In the case of `C=C(C)CC[C@H](Cc1c(O)cc(O)c2c1O[C@H](c1ccc(O)cc1)CC2=O)C(=C)C`, the Potency in test [1] is 15.6 µM (active); in [8], 8.31 µM (active). The Potency result in test [5], in test [4] and in [9] was “inactive” in each case.
In the case of `O=c1cc(-c2ccc(O)c(O)c2)oc2cc(O[C@@H]3O[C@H](CO)[C@@H](O)[C@H](O)[C@H]3O)cc(O)c12`, the Potency in test [1] is 17.5 µM (active); in test [2] it was 1.18 µM (active); in test [9], 0.236 µM (active); in test [8], 8.31 µM (active). The Potency entry in test [10] was “inactive”.
For the compound `CC(C)=CCc1c2c(c3occ(-c4ccc(O)c(O)c4)c(=O)c3c1O)C=CC(C)(C)O2`, in test [11], the Potency entry is “inactive”. Besides, the call in test [12] and in test [13] was inactive. The Potency in [14] is 12.4 µM (active); in [15], 7.08 µM (active); in test [16], 7.94 µM (active).
With `COc1ccc([C@@H]2CC(=O)c3c(cc(O)c(C/C=C(\C)CCC=C(C)C)c3O)O2)cc1`, the Potency in test [1] was 7.2 µM (active). For the same compound, the activity change, negative = cytotoxicity in test [5] is -11.2% [at 7.64 µM]; in test [6], 1.08% [at 7.64 µM].
On to `C[C@@H]1CC[C@]2(C(=O)O)CC[C@]3(C)C(=C2[C@H]1C)CC[C@@H]1[C@@]2(C)CC[C@H](O)C(C)(C)[C@@H]2CC[C@]13C`, for which, in test [1], the Potency was 34.9 µM (active). For the same compound, the outcome in test [7] was inactive.
Regarding `CCC(C)=C1OC(=O)[C@H](C)[C@H](O)[C@H](Cc2cccnc2)NC(=O)C(NC(=O)c2ncccc2O)C(C)OC1=O` (stereo partly specified), the Potency entry in [5], in test [2], in test [3], in test [6] and in test [9] was “inactive” throughout.

For the origin of these results see PubChem BioAssay (NCATS).
